Reference: PubChem BioAssay AID1240 (Sanford-Burnham Center for Chemical Genomics, 2008)
Screen size: about 50,000 compounds; about 800 (1.6%) showed an effect of 50% or more. Shown is part of a subset that was picked to be rich in strong results.

target: Bcl-2-like protein 10 (Homo sapiens) (UniProt Q9HD36); experiment: Phenotype converters, Bcl-B/TR3 peptide binding displacement, primary biochemical FP (AID 1240); conditions: GST-Bcl-B / FITC-TR3 peptide fluorescence polarization; stronger effect = higher value; compound at 3.75 mg/L;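 further: 0% = Bcl-B with tracer peptide and DMSO and 100% = tracer peptide lacking Bcl-B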
Sequence (Q9HD36 whole entry, looked up): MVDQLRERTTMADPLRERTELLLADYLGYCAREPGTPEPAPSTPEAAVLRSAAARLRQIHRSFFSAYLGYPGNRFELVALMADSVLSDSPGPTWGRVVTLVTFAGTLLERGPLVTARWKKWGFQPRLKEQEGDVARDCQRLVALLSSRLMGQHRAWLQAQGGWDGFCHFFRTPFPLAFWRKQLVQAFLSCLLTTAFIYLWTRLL

SMILES | displacement [%]
Cc1cccc(C(C)C)c1NC(=O)COc1ccc(Cl)cc1Cl | 13.3
CCOc1ccc(C(=O)Nc2ccc3c4c(cccc24)CC3)cc1[N+](=O)[O-] | 14.7
O=C1OC(c2ccccc2F)=N/C1=C\c1ccccc1[N+](=O)[O-] | 4.1
COC(=O)c1ccc(C(=O)OC)c(NC(=O)COc2ccccc2Cl)c1 | 73.8
CCOc1cc([N+](=O)[O-])cc(/C=C2/SC(=S)NC2=O)c1O | 14
COc1ccc(-n2c(O)c(/C=C3\C=CC=N3)c(=O)[nH]c2=O)cc1 | 85.4
CCOc1cc(/C=C2\SC(=S)N(CC(=O)OC)C2=O)ccc1O | 122
COc1ccc(/C(N)=N/OC(=O)c2ccc(C)cc2)cc1 | -20.8
O=C(Cn1cc(C=C2C(=O)NC(=S)NC2=O)c2ccccc21)Nc1ccccc1 | 130
N#C/C(=C/C=C/c1ccco1)C(=O)Nc1cccc(Br)c1 | 59.3
Cc1cc(NC(=O)CCN2C(=O)/C(=C/c3ccccc3)SC2=S)no1 | 5.3
CCOc1cc(C=C2C(=O)NC(=O)NC2=O)ccc1OCc1ccccc1 | 33.7
COc1ccc(CCNC(=O)C2CN(S(=O)(=O)c3ccccc3)CCN2S(=O)(=O)c2ccccc2)cc1OC (stereo unspecified) | -2.8
COc1ccc(S(=O)(=O)N(Cc2ccccc2)c2ccccc2C(=O)N2CCOCC2)cc1 | -1.1
CCOC(=O)c1c(NC(=O)CC2Nc3ccccc3NC2=O)sc(C)c1C (stereo unspecified) | -9.5
CCOc1ccccc1N(CC(=O)NC1CCCCC1)S(=O)(=O)c1ccccc1 | 10.8
COc1cc(OC)cc(C(=O)Nc2ccc3oc(-c4ccc(I)cc4)nc3c2)c1 | -5.8
COC(=O)c1c(N)sc(C(=O)Nc2ccccc2OC)c1C | 1.7
O=C(c1ccccc1Cl)N1CCN(c2c(Cl)cccc2[N+](=O)[O-])CC1 | 8.5
CCN(CC)C(=O)Cc1ccc2c3c(cccc13)CC2 | 12.7
COc1cccc(C2C(C(=O)Nc3ccccc3)=C(C)N=c3s/c(=C\c4ccc(O)cc4)c(=O)n32)c1 (stereo unspecified) | -6.7
COc1ccc(/C=C2/SC(=S)NC2=O)cc1OCc1ccc([N+](=O)[O-])cc1 | 76.9
COc1ccc(NC(=O)CN2C(=O)/C(=C/c3cccc(Br)c3)SC2=S)cc1 | 11.6

SMILES | displacement [%]
COC(=O)CSc1nnc2n(-c3ccc(OC)cc3)c(=O)c3c4c(sc3n12)CCCC4 | 5.6
COc1ccccc1C/C(N)=N/OC(=O)COc1ccc2ccccc2c1 | 5.6
CCOC(=O)C1=C(C)N=c2s/c(=C\c3ccc(OCC)cc3)c(=O)n2C1c1ccccc1 (stereo unspecified) | -1
O=C(COc1cccc2ccccc12)NCc1cccnc1 | 8.3
O=[N+]([O-])c1ccc(-n2ncnc2-c2ccc(F)cc2)cc1 | 10.5
CCOC(=O)C1=C(C)N=c2s/c(=C\c3ccccn3)c(=O)n2C1c1ccc(OC)c(OC)c1 (stereo unspecified) | 42.1
COC(=O)C1=C(C)N=c2s/c(=C\c3ccc(Cl)cc3)c(=O)n2C1c1ccc(OC)c(OC)c1 (stereo unspecified) | 9.9
O=C(O)CCCC(=O)OCc1ccco1 | 31.3
CCOC(=O)C1=C(C)N=c2s/c(=C\c3ccc(C)o3)c(=O)n2C1c1ccc(SC)cc1 (stereo unspecified) | 65.3
N#C/C(=C\c1ccc(-c2ccc(Cl)cc2)o1)C(=O)Nc1ccccc1O | -1
COc1ccc(-n2nc3cc(C)c(NC(=O)c4cc(Cl)ccc4OC)cc3n2)cc1 | -5.3
Cc1ccc(NC(=O)c2cnn(-c3ccccc3)c2NC(=O)c2ccccc2Cl)cc1C | 3.3
Cc1nc(-c2ccccc2)nc2[nH]c(-c3ccccc3)cc(=O)c12 | 69.8
COc1ccc(OC)c(/C=C2\NC(=S)N(c3ccccc3)C2=O)c1 | 62.3
COc1ccc(Br)cc1C(=O)Nc1ccc(C)cc1[N+](=O)[O-] | 27.4
COC(=O)c1ccc(NC(=S)NC(=O)/C=C/c2ccc(Br)cc2)cc1 | 13.2
Nc1c(Cl)cc2c(c1Oc1ccccc1)C(=O)c1ccccc1C2=O | 8.6
C=CCOc1ccc(/C=C2\C(=O)C(C(=O)OC)=C(C)N2c2ccc(F)cc2)cc1 | 127
O=C(Nc1cc(Cl)cc(Cl)c1)c1ccc(CN2CCc3ccccc3C2)cc1 | -3.7
CC1(C)Cc2ccccc2C(N/N=C/c2ccc(Cl)cc2)=N1 | -3.6
Cc1ccc(-c2ccc(OCC(=O)N3CCCc4ccccc43)cc2)cc1 | 59.3
Cc1cc(C)cc(N2C(=O)NC(=O)/C(=C\c3ccccc3C)C2=O)c1 | 6.3
COc1ccc(OC)c(/C=C2/SC(NC(C)=O)=NC2=O)c1 | 156

SMILES | displacement [%]
Cn1c(=O)c(N2CCCCC2)c2c3c(cccc31)C(=O)c1ccccc1-2 | 147
COc1ccc(/C=c2\sc3n(c2=O)C(c2ccc(OC)cc2)C(C(=O)OC(C)C)=C(C)N=3)cc1 (stereo unspecified) | 10
Cc1ccc(C(=O)Nc2ccc(S(=O)(=O)N3CCc4ccccc43)cc2)cc1 | 1.6
O=C(CCCN1C(=O)c2ccccc2C1=O)Nc1cccnc1 | 20.6
COc1ccc(C(=O)N2CCN(c3cccc(C)c3C)CC2)cc1OC | 2.4
COc1cc(/C=N/NC(N)=O)ccc1OCC(=O)N1CCCCC1 | -4.4
COc1ccccc1N1C(=O)NC(=O)/C(=C\c2cc3ccccc3n2C)C1=O | 165
COc1cccc(C2C(C(=O)Nc3ccccc3)=C(C)N=c3s/c(=C\c4sccc4C)c(=O)n32)c1 (stereo unspecified) | 46.7
O=C(Nc1ccncc1)c1cc2c(ccc3ccccc32)oc1=O | 9.6
Cc1cc(/C=C2/SC(=S)NC2=O)c(-c2ccccc2)n1-c1ccccc1 | 0.7
C/C(=N\N=C1\NC(=O)C(CC(=O)Nc2ccc(Cl)cc2Cl)S1)c1ccc(Cl)cc1 (stereo unspecified) | 15.5
COc1ccc(C(=O)Nc2ccc(S(=O)(=O)NC(C)=O)cc2)cc1 | 13.1
O=C1/C(=C\c2ccc3c(c2)OCO3)N=C(c2ccccc2)N1c1ccc(F)cc1 | 179
Cn1c2ccccc2c2cc(C3Nc4ccccc4C(=O)N3Cc3ccco3)ccc21 (stereo unspecified) | 10.3
Cc1nc(-c2ccccc2)nc2[nH]ccc(=O)c12 | 11.9
COc1ccc(C2=C/C(=C\c3ccc(OC)c([N+](=O)[O-])c3)C(=O)O2)cc1 | 2.7
O=C(O/C(=C/c1nccn1Cc1ccc(Cl)cc1)c1ccccc1)c1ccccc1 | -1.2
COc1ccc(/C=C2/SC(=O)N(c3ccccc3)C2=O)c(OC)c1 | 5.9
O=c1c2c(nc3cc(-c4cccc(Cl)c4)[nH]n13)CCS2 | 34.8
COc1cccc(/C=C2/N=C(c3ccc(NC(C)=O)cc3)OC2=O)c1 | 33.2
CCN(CC)CCNc1nc2nonc2nc1NCCN(CC)CC | -0.5
COc1ccc(N/C=C/C(=O)c2ccco2)cc1 | 11.7
O=C(COc1ccc2ccccc2c1)Nc1cc([N+](=O)[O-])ccc1F | 29.5

SMILES | displacement [%]
CCN(CC)c1ccc(/C=C2\C(=O)NC(=O)N(c3ccc(OC)cc3)C2=O)c(OC)c1 | 10
FC(F)(F)c1cc(/C=C/c2ccccc2)no1 | 7.7
O=C(CSc1nc2ccccc2s1)Nc1nc2ccccc2s1 | 7.4
C/C(=N\OC/C(O)=C(\C#N)c1nc2ccccc2[nH]1)c1ccc(Br)cc1 | 46.6
CC(=O)Oc1cccc(/C=C2\C=C(c3ccc(C)cc3)OC2=O)c1 | 7
CCC1=NN2C(=N)/C(=C/c3ccc(-c4ccccc4C(=O)OC)o3)C(=O)N=C2S1 | 3.5
CCOC(=O)C1=C(C)N=C2SCCN2C1c1ccccc1 (stereo unspecified) | -10.4
O=C(N/N=C/c1ccc(Cl)cc1)c1ccc(O)cc1 | -1.1
Cc1ccc([N+](=O)[O-])cc1NC(=O)CC1Sc2ccccc2NC1=O (stereo unspecified) | 3.4
O=C(COc1ccc(Cl)cc1)Nc1ccc2c(c1)Cc1ccccc1-2 | 5.4
Cc1ccc(OCC(=O)Nc2cc(Cl)cc(Cl)c2)cc1 | 12.4
Cn1c(-n2c(CCN3C(=O)c4ccccc4C3=O)nc3ccccc3c2=O)nc2ccccc21 | 66.3
CCOC(=O)C1=C(C)N=c2s/c(=C\c3ccco3)c(=O)n2C1c1ccccc1OC (stereo unspecified) | 74.3
O=C1OC(c2ccccc2F)=N/C1=C\c1ccc2c(c1)OCO2 | 80
C=CCNC(=O)Nc1ccc2nccnc2c1 | 8.7
CC(C)(C)c1cc(C2=C(Cl)C(=O)c3ccccc3C2=O)cc(C(C)(C)C)c1O | 6.9
C=CCOC(=O)C1=C(C)NC(C)=C(C(=O)OCC=C)C1c1ccc(C)o1 | 12.2
CCOC(=O)c1c(C)[nH]c(N=Nc2ccc(C)cc2)c1C | 2.4
COc1ccccc1N1C(=O)/C(=C/c2ccc(N(C)C)cc2)SC1=S | -8.2
O=C(NC1CCCCCC1)c1cccc(Cl)c1 | 4.5
COc1ccc(CCN=Cc2c(C(F)(F)F)[nH]n(-c3nc4ccccc4s3)c2=O)cc1OC | 69.9
CCc1cc2c(=O)c(-c3nc4ccccc4s3)coc2c(CN(C)C)c1O | -15
Cc1cccc(N2CCN(C(=O)Nc3ccc(Cl)c(Cl)c3)CC2)c1C | -0.9

SMILES | displacement [%]
COc1ccccc1/C=C/C(=O)c1ccc(F)cc1 | -0.2
O=C1NC(=O)N(c2ccccc2)C(=O)/C1=C\c1ccc(-c2ccccc2[N+](=O)[O-])o1 | 2.7
CCOC(=O)CONC(=NCc1ccccc1)c1nonc1N | 3.6
COc1cc(C=NN2CCN(Cc3ccc(C)cc3C)CC2)cc(Br)c1O | 10.3
CCOC(=O)C1=C(C)NC(C)=C(C(=O)OCC)C1c1cccs1 | -5.1
O=C1NCC(c2ccccc2)C1C(=O)N/N=C\c1cc([N+](=O)[O-])cc(Br)c1O (stereo unspecified) | 5.6
Cc1cc(Br)ccc1NC(=O)c1ccc(C)c([N+](=O)[O-])c1 | 8.6
CCOc1ccc(/C=C2/C(=O)NC(=O)N(c3ccc(C)cc3)C2=O)cc1 | -9.7
CC(=O)OC1(C#CCl)CCCCC1 | -8.7
O=c1oc2c3c4c(cc2cc1CCO)CCCN4CCC3 | 75.8
O=C(COc1ccc(I)cc1)N/N=C/c1ccc(-c2ccc([N+](=O)[O-])cc2)o1 | 59
Cc1cccn2c(=O)c(C=O)c(N3CCCCC3)nc12 | 3.9
C=CCOc1ccc(/C=C2/C(=O)NC(=O)N(c3ccc(C)cc3)C2=O)cc1OCC | -2.8
c1ccc2nc3c(cc(N4CCOCC4)c4ccccc43)nc2c1 | 147
COc1ccc(N2C(=O)/C(=C/c3ccc(OC)c(OC)c3)SC2=S)cc1 | 6.5
O=C1CSC(c2cn(-c3ccccc3)nc2-c2ccc(Cl)cc2)N1Cc1ccccc1 (stereo unspecified) | -6.5
CC(=O)c1cc(F)c(N2CCN(C(=O)c3cccs3)CC2)cc1C | 80
Cc1cc(C)cc(N2C(=O)NC(=O)/C(=C\c3ccc(N(C)C)cc3)C2=O)c1 | 127
CC1=Nc2ccccc2/C1=C\c1c(O)n(-c2ccccc2)c(=O)[nH]c1=O | -3.1
